# ClpP mod: qHTS Assay for Activators of ClpP; ATP-dependent Clp protease proteolytic subunit (Bacillus subtilis (strain 168)), P80244; purified B. subtilis ClpP, FRET peptide cleavage, 20 min; Potency, µM (series often up to 57.5 µM), for inactives: top-dose activity change, negative = active; 340,000 tested, 1.9% active; active means well fitted falling curve with a large enough effect; inconclusive means small, poorly fitted or top-dose-only effect; inactive means no such curve, though single readings can be large or run the other way; further: potency means the concentration at half of the fitted maximal effect; the source files actives as falling curves though it sought activators and does not explain the sign; nearly all actives have a fitted effect of over 65% in size
#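 FRET quenching reversal measured ClpP activation: 10 microg/mL B. subtilis ClpP at pH 8 with the FRET-FV decapeptide, read at 430 nm after 320 nm excitation. The 20-min minus 0-min signal was scaled between DMSO/no-enzyme wells and ADEP (5.8 microM final).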
# Sfp PPTase inh: qHTS Assay for Inhibitors of Bacillus subtilis Sfp phosphopantetheinyl transferase (PPTase); 4'-phosphopantetheinyl transferase ffp (Bacillus subtilis), Q9F4F7; Biochemical Sfp PPTase activity, qHTS; Potency, µM, for inactives: largest response in the series, negative = inhibition, most hits filed as inhibitors; 310,000 tested, 3.5% active;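 further: the enzyme is Sfp with the accession as filed and its product quenches rhodamine fluorescence; potency means the concentration at half of the fitted maximal effect; 0% = enzyme reaction without inhibitor and -100% = no enzyme wells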
#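 Compounds were incubated with enzyme (final 15 nM) for 15 min at room temperature before substrate addition started the reaction. Fluorescence at 525 nm excitation, 598 nm emission was recorded immediately and after 30 minutes.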
# TCR activator: Activators of T cell receptors: qHTS campaign; primary human leukocytes, anti-CD3, IL-2 HTRF, 48 h; Potency, µM (highest dose often 9.22 µM), for the others: at the highest dose activation of IL-2 secretion, hits mostly activators; 330,000 tested, under 10 active; AID 504894, 2011; further: % of control where 0% means no effect
#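 Human primary leukocytes + a-CD3 beads + cpd, 48 hr; IL-2 in supernatant by HTRF (ex 320nm / em 665nm). No co-stimulatory signal supplied.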
# uPA generation: qHTS for Inhibitors of Cell Surface uPA Generation; cell surface uPA generation assay, qHTS; Potency, µM (series often up to 38.3 µM), for the others: at the top dose activity change, negative = inhibition, actives largely listed as inhibitors; 330,000 tested, 0.31% active; AID 540303, 2011; active means well fitted inhibition curve with a large enough effect; inconclusive means small, poorly fitted or top-dose-only effect; inactive means no such curve, though single readings can be large or run the other way; tested in mouse RAW 264.7 cells; further: potency means the concentration at half of the fitted maximal effect; on the % scale 0 is the no-effect control and ±100 the full control effect; nearly all actives have a fitted effect of over 55% in size
# ClpP inh valid: qHTS Assay for Activators of ClpP: Hit Validation of Inhibitors; 470 tested, 40% active; purified B. subtilis ClpP, FRET-FV substrate cleavage, 20 min; shares compounds with ClpP mod; Potency, µM (top dose mostly 57.5 µM), for the others: top-dose activity change, negative = inhibition, actives largely listed as inhibitors; further: potency means the concentration at half of the fitted maximal effect; on the % scale 0 is the no-effect control and ±100 the full control effect; nearly all actives have a fitted effect of over 70% in size
# Starred values were filed as active, the others as inactive; ? = inconclusive; . = no result shown; [ ] = remark or other dose. Most compounds without a hit are left out; they make up all but 4.2% or so of the library. Unless noted, the call rests on the fitted dose curve; in most records, active means well fitted curve in the direction sought with a large enough effect; inconclusive means small, poorly fitted or top-dose-only effect, or another doubt; inactive means no such curve, though single readings can be large; an effect the other way counts as inactive or inconclusive.
SMILES,ClpP mod,Sfp PPTase inh,TCR activator,uPA generation,ClpP inh valid
CCCCC(=O)Nc1cc2nn(-c3ccc(OC)cc3)nc2cc1C,1µM*,15.8%,-1.0%,3.0%,24.3µM*
CCOC(=O)CSc1nc2sc3c(c2c(=O)n1-c1ccc(OCC)cc1)CCN(C)C3,-22.0%,-20.7%,8.0%,6.7%,.
COc1ccc(S(=O)(=O)N2CCOCC2)cc1NC(=O)c1cc2ccccc2o1,.,.,8.1%,-6.9%,.
CCCCCCCCN(CCCCCCCC)c1ccc(/C=C/c2ccnc3ccccc23)cc1,2.5%,.,.,.,.
O=C(Cc1ccc(NC(=O)N2CCCCc3ccccc32)cc1)Nc1ccccc1Br,-11.3%,.,.,.,.
N#Cc1cc2c(nc1SCc1ccccc1)CCCCC2,-6.0%,-14.1%,-8.7%,0.4%,.
CC(C)N1CCN(Cc2cccn2-c2nccs2)CC1CCO (stereo not drawn),.,-9.2%,1.7%,0.8%,.
O=C(CCCc1nc(-c2ccccc2)no1)NC1CCCCC1,.,12.8%,5.3%,-3.4%,.
Cc1ccc(C2Nc3ccccc3-c3nc4ccccc4n32)o1 (stereo not drawn),0.708µM*,-2.6%,5.7%[46.1 µM],-18.5%,10.9µM*
Cc1ccc(C(=O)NC(=S)N(C)C2CCCCC2)cc1,0.8%,-0.8%,5.6%,-25.9%,.
COc1ccc(C(=O)N2CCCc3ccccc32)cc1,-2.9%,14.9%,5.0%,.,.
O=C1C(=C(I)I)c2ccccc2-c2ccccc21,-7.4%,.,-5.4%,-8.2%,.
Cn1c2ccccc2c(=O)c2c(=O)n(Cc3ccco3)c(-c3ccc(F)cc3)nc21,.,?,-62.1%,1.7%,.
O=C(Nc1cccc(Cl)c1Cl)c1cc(S(=O)(=O)NCc2ccc3c(c2)OCO3)ccc1F,56.2%,.,.,.,?
CCOC(=O)c1ccc(NC(=O)N2CCOc3ccccc32)cc1,-1.0%,.,.,.,.
COc1ccc(NC(=O)C(c2cc3ccccc3o2)n2c(=O)c(-c3cc4ccccc4[nH]3)nc3ccccc32)cc1 (stereo not drawn),33.5%,.,.,.,-1.5%
COC(=O)c1ccccc1NC(=O)C1=CC(c2ccc(C)cc2)=NS(=O)(=O)N1C,-2.8%,.,.,.,.
CCC(=O)Nc1cc2nn(-c3ccc(OC)cc3)nc2cc1C,2.82µM*,21.7%,1.2%,?,19.3µM*
Cc1ccc(S(=O)(=O)C(C#N)c2nc3ccccc3nc2N2CCN(C)CC2)cc1 (stereo not drawn),-2.4%,-10.3%,-4.1%,-7.6%,.
Cc1cccc(NC(=O)c2ccccc2C(=O)Nc2cccc(C)c2)c1,167.8%,.,-2.0%,-4.4%,-1.7%
O=S(=O)(Cc1ccc(Cl)cc1)c1ccccc1-c1nnc(-c2ccc(Cl)cc2)o1,63.9%,14.9%,-3.1%,-2.2%,27.3µM*
CCNc1nc(NCC)n2c(SCC(=O)Nc3ccc(OC)c(OC)c3)nnc2n1,46.2%,.,-0.8%,1.0%,0.1%
NC(=S)N/N=C1\CC(n2nnn(-c3cccc(Cl)c3)c2=S)C2COC1O2 (stereo not drawn),.,-12.8%,-5.1%,-5.8%,.
CN1C(=O)C(C)(C)N(C(=O)c2cccc([N+](=O)[O-])c2)c2ccccc21,.,14.1%,-2.2%,2.0%,.
CCc1ccc(NC(=O)C2CCCN2S(=O)(=O)c2cccc3nsnc23)cc1 (stereo not drawn),0.6%,.,.,.,.
SMILES,ClpP mod,Sfp PPTase inh,TCR activator,uPA generation,ClpP inh valid
COc1ccc(CCNC(=O)c2cnc3ccc(C)cn3c2=O)cc1,-19.0%,.,.,.,.
COc1cc2c(c(OC)c1OC)-c1ccc(OC)c(=O)cc1C(NC(C)=O)CC2 (stereo not drawn),-0.7%,4.1%,1.3%,?,.
COc1ccc(C(=O)Nc2nnc(-c3cccs3)s2)cc1,92.7%,-11.8%,13.5%,-9.8%,17.2µM*
NC(=O)CCC1NC(=O)C(Cc2ccccc2)NC(=O)C(Cc2ccc(O)cc2)NC(=O)CCSSCC(C(=O)N2CCCC2C(=O)NC(CCCN=C(N)N)C(=O)NCC(N)=O)NC(=O)C(CC(N)=O)NC1=O (stereo not drawn),.,22.5%,.,.,.
COc1ccc(NC(=O)Cn2c(=O)c3cccn3c3ccccc32)cc1,51.2%,.,.,.,-17.6%
CC(=O)Nc1nonc1-c1nnc(SCc2ccccc2Cl)n1C,-0.2%,.,.,.,.
CCC(=O)n1nc(-c2ccccc2)nc1NCc1ccccc1,37.9%,-4.2%,7.3%,1.3%,6.2%
Cc1ccc(-c2cc3nc(-c4ccccc4)cc(N4CCOCC4)n3n2)cc1,8.91µM*,-17.4%,-0.8%[46.1 µM],15.8%,34.3µM*
COCCn1c(N)c(N(Cc2ccccc2)C(=O)COc2ccc(F)cc2Cl)c(=O)[nH]c1=O,1.1%,.,-4.5%,19.7%,.
Cc1sc2ccccc2[n+]1CCC[n+]1c(C)sc2ccccc21,-3.1%,.,.,.,.
CCCCOC(=O)Nc1nc2ccc(OC)cc2s1,1.4%,-0.8%,-8.1%,-2.8%,.
Cc1ccc(NC(=O)C2CCN(S(=O)(=O)c3ccc4c(c3)CCCN4C(=O)C3CCC3)CC2)cc1,-2.8%,.,.,.,.
O=C(NCc1ccccc1)C(c1cc2ccccc2o1)n1c(=O)c(-c2cc3ccccc3[nH]2)nc2ccccc21 (stereo not drawn),38.0%,.,.,.,-4.2%
CCCOc1ccccc1NC(=O)CC1Nc2ccccc2NC1=O (stereo not drawn),-7.2%,-2.9%,-0.3%[46.1 µM],.,.
Cc1cc(-c2ccccc2)[nH]c(=O)c1S(=O)(=O)c1ccc(Cl)cc1,?,-3.7%,.,-0.8%,.
COC(=O)c1cc(Cl)c(NC(=O)c2cc3ccccc3o2)cc1OC,36.7%,-0.5%,2.2%,1.1%,-26.4%
Cc1sc2nc(SCC(=O)NCc3ccco3)n(C)c(=O)c2c1C,-0.6%,9.6%,1.3%,-1.6%,.
C(=N\Nc1ccccc1)/c1ccc(N2CCOCC2)cc1,-5.4%,-1.5%,1.5%,-19.7%,.
Cc1ccc(CNC(=O)CCS(=O)(=O)c2cc(Br)cc3c2N(C(=O)C2CC2)CC3)cc1,1.8%,.,.,.,.
COCCn1c(=O)c(-c2cccc(C#N)c2)nc2cnc(N3CCNCC3)nc21,.,4.2%,.,.,.
CCC(C)NC(=O)c1cc2cc3ccc(OC)cc3nc2s1 (stereo not drawn),10µM*,-8.4%,0.1%,-12.9%,13.7µM*
CCCOc1ccc(S(=O)(=O)Nc2ccccn2)c2ccccc12,-1.7%,15.0%,.,2.7%,.
COCCN(CC(=O)NC1CCCCC1)C(=O)/C=C/C(=O)c1ccc(OC)cc1O,.,-0.3%,0.3%,-17.8%,.
COc1ccc(C#Cc2c(-c3ccsc3)oc3ccc(-c4cc(OC)c(OC)c(OC)c4)cc23)cc1,45.5%,.,-3.8%,7.3%,?
O=C(COc1ccccc1F)Nc1c(C(=O)Nc2cccc(F)c2)oc2ccccc12,78.8%,.,.,.,?

# Compound activity from PubChem BioAssay.
